# Results as given in the supplement of paper PMC10849652.
# Targets with a hit are over-represented here; the source holds about 8,800 in all. About 0.5% of all pairs of compound and target were hits. Values without a mark were called inactive.
# Key:
# Experiment in all cases: log2 fold change, soluble protein after heating vs DMSO (PISA); higher = thermal stabilisation; K562 lysate, 10 uM; active = over 0.2 and 3.5 SD of the protein, either way, in both replicates (recomputed)
# erlotinib = compound: C#Cc1cccc(Nc2ncnc3cc(OCCOC)c(OCCOC)cc23)c1 [erlotinib]
# Outline: (§1)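 Pellets of K562 cells were dounce-homogenised in PBS pH 7.4 with 1 mM MgCl2, and the crude extract was held at 1 mg/mL protein for a 30 min treatment with 10 μM compound. Aliquots were heated for 3 min over 48°C-58°C and pooled before NP-40 was added to 0.5% at 4°C. The supernatant from 21,000xg for 90 min was quantified by TMTpro 16plex LC-MS/MS with channel sums equalised. Values are reported from duplicates as log-two fold change in thermal stability relative to solvent controls.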
# [1] = compound: C/C(=N\NC(=O)C1=CC(=CC=C1)S(=O)(=O)N2CCOCC2)/C3=C(C=CC(=C3)Cl)O
# Outline: as §1
# [2] = compound: C1=CC(=CC=C1C2=NC3=C(N2)C=C(C=C3)C(=O)N)OC4=CC=C(C=C4)Cl
# Outline: as §1
# [3] = compound: C1=CC2=C(C=CC(=C2)/C=C\3/C(=O)NC(=NCC4=CC=CS4)S3)N=C1
# Outline: as §1
# [4] = compound: C1=CC2=NC=CN=C2C=C1/C=C/3\C(=O)NC(=O)S3
# Outline: as §1
# [5] = compound: C1=CC=C(C=C1)C2=NC(=C(N2)C3=CC=NC=C3)C4=CC(=C(C=C4)Cl)O
# Outline: as §1
# [6] = compound: C1=CC=C2C(=C1)C3=NNC4=CC=CC(=C43)C2=O
# Outline: as §1
# [7] = compound: C1CCN(C1)C(=O)NC2=CC=CC(=C2)NC3=NC=C(C(=N3)NCCC4=CN=CN4)Br
# Outline: as §1
# [8] = compound: C1CN(CCC1(CC2=CC=C(C=C2)Cl)N)C3=NC=NC4=C3C=CN4
# Outline: as §1
# IRAK-1-4 Inhibitor I = compound: C1COCCN1CCN2C3=CC=CC=C3N=C2NC(=O)C4=CC(=CC=C4)[N+](=O)[O-] [IRAK-1-4 Inhibitor I]
# Outline: as §1
# ibrutinib = compound: C=CC(=O)N1CCC[C@@H](n2nc(-c3ccc(Oc4ccccc4)cc3)c3c(N)ncnc32)C1 [ibrutinib]
# Outline: as §1
# [9] = compound: CC(=O)c1cnc2ccc(-c3cc(Cl)c(O)c(Cl)c3)nc2c1N[C@H]1CC[C@H](CN(C)C)CC1
# Outline: as §1
# ralimetinib = compound: CC(C)(C)Cn1c(N)nc2ccc(-c3[nH]c(C(C)(C)C)nc3-c3ccc(F)cc3)nc21 [ralimetinib]
# Outline: as §1
# [10] = compound: CC(C)(O)CC(=O)NCCn1ccc2ncnc(Nc3ccc(Oc4cccc(C(F)(F)F)c4)c(Cl)c3)c21
# Outline: as §1
# [11] = compound: CC(C)C1=C2N=C(C=C(N2N=C1)NCC3=CC=CC=C3)NCCCCCCN
# Outline: as §1
# [12] = compound: CC1=C(C(CC(=O)N1)C2=CC=C(C=C2)C(F)(F)F)C(=O)NC3=C(C=C4C(=C3)C=NN4)F
# Outline: as §1
# [13] = compound: CC1=C(C2=C(C=C1)C(=O)C3=CC=CC=C3N2CCCN)C
# Outline: as §1
# [14] = compound: CC1=C(C=C(C=C1)NC(=O)C2=CC(=CC=C2)C(C)(C)C#N)NC3=CC4=C(C=C3)N=CN(C4=O)C
# Outline: as §1
# [15] = compound: CC1=C(C=C(C=C1)NC(=O)C2=CC(=CC=C2)N(C)C)NC(=O)C3=CC=C(C=C3)O
# Outline: as §1
# [16] = compound: CC1=CC=C(C=C1)SC2=C3C=C(SC3=CN=C2)C(=O)N
# Outline: as §1
# Chain of UniProt Q13509 (Q13509 whole entry, looked up): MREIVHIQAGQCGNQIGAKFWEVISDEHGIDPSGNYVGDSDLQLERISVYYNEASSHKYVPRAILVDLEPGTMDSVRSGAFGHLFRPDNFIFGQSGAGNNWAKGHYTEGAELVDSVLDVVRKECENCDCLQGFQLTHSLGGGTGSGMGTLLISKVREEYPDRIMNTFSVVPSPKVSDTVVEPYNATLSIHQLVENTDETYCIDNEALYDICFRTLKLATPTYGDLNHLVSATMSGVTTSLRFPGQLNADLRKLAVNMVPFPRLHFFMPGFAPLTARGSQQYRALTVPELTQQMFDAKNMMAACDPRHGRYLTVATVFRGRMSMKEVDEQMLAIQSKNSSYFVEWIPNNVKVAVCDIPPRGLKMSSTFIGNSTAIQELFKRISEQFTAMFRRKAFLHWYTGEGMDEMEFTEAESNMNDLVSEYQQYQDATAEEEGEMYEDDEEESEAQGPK
# Chain of UniProt P33981 (P33981 whole entry, looked up): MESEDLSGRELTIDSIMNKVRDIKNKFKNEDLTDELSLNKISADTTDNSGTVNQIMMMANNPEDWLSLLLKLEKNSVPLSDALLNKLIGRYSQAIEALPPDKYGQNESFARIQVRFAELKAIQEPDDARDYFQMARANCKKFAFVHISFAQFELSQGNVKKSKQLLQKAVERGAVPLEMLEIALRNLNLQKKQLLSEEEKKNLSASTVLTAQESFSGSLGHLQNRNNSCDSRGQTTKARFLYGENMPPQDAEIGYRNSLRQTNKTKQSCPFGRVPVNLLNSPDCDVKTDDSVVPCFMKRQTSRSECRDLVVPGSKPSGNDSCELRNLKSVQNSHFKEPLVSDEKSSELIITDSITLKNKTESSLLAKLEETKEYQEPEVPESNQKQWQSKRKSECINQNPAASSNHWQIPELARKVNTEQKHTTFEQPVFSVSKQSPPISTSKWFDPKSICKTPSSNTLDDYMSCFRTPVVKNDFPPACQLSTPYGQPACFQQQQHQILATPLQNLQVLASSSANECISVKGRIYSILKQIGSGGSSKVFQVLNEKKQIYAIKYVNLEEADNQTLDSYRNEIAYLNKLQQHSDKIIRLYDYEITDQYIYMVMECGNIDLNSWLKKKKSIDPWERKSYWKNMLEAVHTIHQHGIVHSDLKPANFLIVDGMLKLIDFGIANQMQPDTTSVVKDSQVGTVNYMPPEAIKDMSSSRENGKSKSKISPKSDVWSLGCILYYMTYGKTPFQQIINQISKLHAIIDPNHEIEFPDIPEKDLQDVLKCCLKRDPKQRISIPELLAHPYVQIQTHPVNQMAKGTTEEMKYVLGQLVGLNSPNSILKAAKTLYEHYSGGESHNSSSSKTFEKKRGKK
# Chain of UniProt Q6IPR3 (Q6IPR3 whole entry, looked up): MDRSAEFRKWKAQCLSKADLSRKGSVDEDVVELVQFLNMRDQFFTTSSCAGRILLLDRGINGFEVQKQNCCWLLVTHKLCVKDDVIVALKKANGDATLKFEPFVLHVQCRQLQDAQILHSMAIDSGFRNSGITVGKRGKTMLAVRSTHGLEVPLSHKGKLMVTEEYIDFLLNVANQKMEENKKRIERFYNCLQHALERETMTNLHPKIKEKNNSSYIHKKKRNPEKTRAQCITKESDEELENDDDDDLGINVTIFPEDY
# Chain of UniProt Q15813 (Q15813 whole entry, looked up): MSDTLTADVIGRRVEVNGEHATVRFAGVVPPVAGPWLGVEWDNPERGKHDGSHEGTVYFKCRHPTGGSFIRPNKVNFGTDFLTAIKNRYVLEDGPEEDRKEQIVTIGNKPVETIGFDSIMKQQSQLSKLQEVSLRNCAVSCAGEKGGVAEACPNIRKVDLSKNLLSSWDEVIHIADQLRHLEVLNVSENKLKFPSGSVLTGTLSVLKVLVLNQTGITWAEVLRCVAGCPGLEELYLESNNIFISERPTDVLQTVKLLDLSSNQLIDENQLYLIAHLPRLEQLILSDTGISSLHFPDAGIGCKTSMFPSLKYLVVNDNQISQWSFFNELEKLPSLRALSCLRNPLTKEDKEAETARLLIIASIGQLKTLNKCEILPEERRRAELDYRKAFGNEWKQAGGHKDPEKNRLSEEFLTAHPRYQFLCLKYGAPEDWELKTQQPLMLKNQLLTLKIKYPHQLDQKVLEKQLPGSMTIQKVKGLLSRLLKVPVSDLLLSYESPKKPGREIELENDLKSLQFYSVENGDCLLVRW
# Chain of UniProt O43493 (O43493 whole entry, looked up): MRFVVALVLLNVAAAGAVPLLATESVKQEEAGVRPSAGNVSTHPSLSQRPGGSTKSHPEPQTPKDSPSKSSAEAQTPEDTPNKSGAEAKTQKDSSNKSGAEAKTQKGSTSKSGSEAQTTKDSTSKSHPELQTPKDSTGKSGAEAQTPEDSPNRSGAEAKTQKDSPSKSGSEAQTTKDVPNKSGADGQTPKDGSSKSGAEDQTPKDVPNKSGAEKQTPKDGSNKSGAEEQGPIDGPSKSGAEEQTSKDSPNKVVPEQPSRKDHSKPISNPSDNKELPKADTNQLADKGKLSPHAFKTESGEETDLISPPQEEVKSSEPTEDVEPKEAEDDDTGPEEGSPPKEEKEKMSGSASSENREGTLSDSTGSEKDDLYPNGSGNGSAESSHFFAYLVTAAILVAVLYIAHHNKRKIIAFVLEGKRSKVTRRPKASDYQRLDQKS
# Chain of UniProt P11441 (P11441 whole entry, looked up): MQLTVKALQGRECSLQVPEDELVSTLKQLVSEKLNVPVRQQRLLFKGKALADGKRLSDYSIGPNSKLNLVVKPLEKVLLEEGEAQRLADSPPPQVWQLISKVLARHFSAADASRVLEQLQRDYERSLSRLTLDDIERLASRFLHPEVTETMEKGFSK
# Chain of UniProt Q96S44 (Q96S44 whole entry, looked up): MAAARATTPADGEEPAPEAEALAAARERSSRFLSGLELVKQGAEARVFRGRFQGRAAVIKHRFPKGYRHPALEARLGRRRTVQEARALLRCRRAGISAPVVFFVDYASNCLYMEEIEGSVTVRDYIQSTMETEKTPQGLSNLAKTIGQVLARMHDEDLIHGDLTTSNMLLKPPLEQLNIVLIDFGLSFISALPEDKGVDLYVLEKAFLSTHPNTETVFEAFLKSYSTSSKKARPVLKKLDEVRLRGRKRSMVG
# Chain of UniProt P06753 (P06753 whole entry, looked up): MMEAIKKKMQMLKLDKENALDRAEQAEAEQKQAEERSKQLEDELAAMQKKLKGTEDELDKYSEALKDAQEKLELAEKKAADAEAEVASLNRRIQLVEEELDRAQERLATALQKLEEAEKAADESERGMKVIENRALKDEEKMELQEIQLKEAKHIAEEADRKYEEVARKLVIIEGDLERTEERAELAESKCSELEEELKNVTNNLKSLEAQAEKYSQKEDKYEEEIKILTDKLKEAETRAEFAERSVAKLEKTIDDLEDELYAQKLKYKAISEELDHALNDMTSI
# Chain of UniProt Q96F44 (Q96F44 whole entry, looked up): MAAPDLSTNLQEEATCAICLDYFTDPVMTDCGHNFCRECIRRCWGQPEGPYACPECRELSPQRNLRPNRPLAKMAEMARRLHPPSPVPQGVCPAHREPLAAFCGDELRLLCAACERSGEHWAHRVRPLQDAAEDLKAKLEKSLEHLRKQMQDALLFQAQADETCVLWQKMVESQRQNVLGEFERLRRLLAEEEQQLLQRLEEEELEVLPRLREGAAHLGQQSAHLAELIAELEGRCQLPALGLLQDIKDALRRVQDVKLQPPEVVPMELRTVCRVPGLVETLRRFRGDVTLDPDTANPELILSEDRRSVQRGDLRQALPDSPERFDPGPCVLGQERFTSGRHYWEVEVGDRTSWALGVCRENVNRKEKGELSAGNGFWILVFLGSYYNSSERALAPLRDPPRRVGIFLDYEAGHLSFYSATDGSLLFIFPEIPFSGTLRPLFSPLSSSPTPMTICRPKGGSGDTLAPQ
# Chain of UniProt Q9Y5K5 (Q9Y5K5 whole entry, looked up): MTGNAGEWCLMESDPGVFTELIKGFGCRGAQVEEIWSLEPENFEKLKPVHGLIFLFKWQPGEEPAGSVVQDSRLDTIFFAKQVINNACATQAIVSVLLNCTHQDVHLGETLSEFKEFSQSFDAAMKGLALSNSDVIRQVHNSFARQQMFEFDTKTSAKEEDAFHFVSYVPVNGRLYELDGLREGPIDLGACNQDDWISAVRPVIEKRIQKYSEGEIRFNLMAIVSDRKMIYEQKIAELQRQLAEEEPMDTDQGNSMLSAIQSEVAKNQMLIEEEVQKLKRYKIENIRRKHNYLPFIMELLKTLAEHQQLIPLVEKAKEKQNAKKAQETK
# Chain of UniProt Q6NXR4 (Q6NXR4 whole entry, looked up): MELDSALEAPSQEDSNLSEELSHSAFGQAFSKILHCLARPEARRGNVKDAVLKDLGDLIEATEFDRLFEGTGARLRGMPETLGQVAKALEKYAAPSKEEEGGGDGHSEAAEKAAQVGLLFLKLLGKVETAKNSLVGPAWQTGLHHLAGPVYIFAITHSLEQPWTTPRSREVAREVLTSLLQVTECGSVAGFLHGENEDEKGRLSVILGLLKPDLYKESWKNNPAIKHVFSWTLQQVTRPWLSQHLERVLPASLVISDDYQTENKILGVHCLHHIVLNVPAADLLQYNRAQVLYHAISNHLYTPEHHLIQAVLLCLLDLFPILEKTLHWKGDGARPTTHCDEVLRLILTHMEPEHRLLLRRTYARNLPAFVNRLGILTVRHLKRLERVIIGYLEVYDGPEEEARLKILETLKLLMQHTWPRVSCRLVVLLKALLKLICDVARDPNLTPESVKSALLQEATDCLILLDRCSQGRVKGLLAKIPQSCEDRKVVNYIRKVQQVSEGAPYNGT
Target,log2 fold change (erlotinib),log2 fold change [1],log2 fold change [2],log2 fold change [3],log2 fold change [4],log2 fold change [5],log2 fold change [6],log2 fold change [7],log2 fold change [8],log2 fold change (IRAK-1-4 Inhibitor I),log2 fold change (ibrutinib),log2 fold change [9],log2 fold change (ralimetinib),log2 fold change [10],log2 fold change [11],log2 fold change [12],log2 fold change [13],log2 fold change [14],log2 fold change [15],log2 fold change [16]
TYW3 (UniProt Q6IPR3),-0.002,0.003,0.063,-0.032,-0.008,0.002,-0.07,-0.054,0.014,0.018,-0.052,-0.054,-0.016,-0.081,0.043,-0.015,-0.021,0.025,0.01,-0.004
TP53RK (UniProt Q96S44),-0.005,0.025,0.038,-0.24 (active),-0.37 (active),-0.03,0.042,0.014,-0.022,-0.008,0.02,-0.059,0.019,-0.008,0.007,-0.013,-0.004,0,-0.02,-0.071
TBRG4 (UniProt Q969Z0),0.033,-0.048,-0.036,0.001,0.013,-0.044,-0.031,0.013,0.008,-0.009,0.014,0.025,0.002,-0.023,-0.011,0.001,0.062,-0.041,0.044,-0.023
TBCE (UniProt Q15813),0.02,0.049,-0.016,0.004,0.014,0.001,-0.07,-0.027,0.038,-0.002,-0.027,0.004,0.037,0.01,-0.004,0.003,0.004,-0.007,0.025,-0.016
TGOLN2 isoform 7 (UniProt O43493),-0.108,0.007,0,0.022,-0.036,-0.021,0.012,-0.025,0.011,0.029,-0.023,0.013,-0.065,-0.058,0.003,0.009,0.005,-0.033,0.051,-0.013
UCHL5 isoform 3 (UniProt Q9Y5K5),-0.015,-0.012,0.015,-0.018,0.01,-0.005,0.001,0,-0.014,-0.018,0,-0.001,0.01,-0.008,0.015,0.014,0.011,-0.029,0.004,0.012
TRIP13 (UniProt Q15645),0.034,-0.117,0.007,0.04,-0.034,0.009,-0.038,0,-0.002,0.005,-0.025,-0.013,0.039,0.023,-0.022,-0.004,0.006,0.029,0.045,0.001
TPM3 isoform 2 (UniProt P06753),-0.075,-0.007,-0.065,-0.008,0.003,0.004,0.038,0.039,-0.074,-0.042,0.03,-0.007,-0.02,0.05,-0.034,-0.005,-0.019,-0.073,0.002,-0.006
TTI2 (UniProt Q6NXR4),-0.003,0.037,0.023,0.047,0.013,0.012,-0.015,-0.028,0.007,0.014,0.012,0.016,0.019,-0.062,-0.004,-0.009,0.018,-0.009,-0.015,-0.017
TUBB3 (UniProt Q13509),0.025,-0.089,0.016,-0.004,0.001,-0.019,-0.025,0.018,0.03,0.006,0.003,0.009,0.022,-0.019,0.025,0.013,0.005,-0.007,0.015,0.019
UBL4A (UniProt P11441),-0.04,0.014,-0.069,0.005,0.087,0.021,0.04,0.024,-0.028,-0.042,0.056,0.055,0,0.049,0.009,-0.023,-0.02,-0.044,-0.002,0.025
TPM3 (UniProt P06753),-0.022,0.027,-0.026,-0.042,-0.012,0.014,0.068,0.035,-0.021,-0.019,0.009,-0.001,-0.028,0.022,0.013,-0.028,0.013,-0.038,-0.016,-0.007
UBE3C (UniProt Q15386),0.035,-0.061,-0.067,0.011,-0.036,-0.01,-0.022,0.027,0.049,0,-0.011,0.024,0.012,-0.028,-0.011,0.005,0.04,-0.021,0.021,0.01
TTK (UniProt P33981),-0.032,-0.1,0.09,-0.034,0.004,0.039,0.258,0.054,-0.039,-0.032,0.008,0.111,0.025,-0.036,0.001,0.018,-0.008,-0.011,0.017,0.013
TRIM11 (UniProt Q96F44),0.005,-0.012,-0.008,-0.002,0.012,-0.018,-0.032,-0.046,0.002,0.043,0.008,0.05,-0.009,-0.049,-0.011,-0.067,-0.04,0.005,-0.014,0.036
